Laboratory results as given in PubChem BioAssay (NCI).
“And” between values parts separate entries of the source, which are not always exact repeats. Identical values can stand only once. The panel holds about 79,000 compounds, 15% with a hit somewhere; the sample as a whole holds those more often. The source made the active and inactive calls. Cut-off read from the data, not from the text of the source: active = growth inhibition above about 70%; inactive = the rest.

Key:
[1] = NCI Yeast Anticancer Drug Screen. Data for the rad52 strain (AID 147);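 note: 0% = growth of vehicle-treated control cultures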; details: S. cerevisiae rad52 mutant growth inhibition, hits give high values
Outline: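 Genetically altered yeast (DNA damage repair defect) treated with compound; inhibition calculated relative to vehicle.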

[2] = NCI Yeast Anticancer Drug Screen. Data for the mgt1 strain (AID 153); details: S. cerevisiae mgt1 mutant growth inhibition, hits give high values
Outline: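 Read-out: yeast growth inhibition vs vehicle control. Strain mgt1, drawn from a panel altered in DNA damage repair or cell cycle control.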

[3] = NCI Yeast Anticancer Drug Screen. Data for the rad50 strain (AID 155);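 note: 0% = growth of vehicle-only cultures of the same strain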; details: S. cerevisiae rad50 strain growth inhibition, hits give high values
Outline: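 Yeast carrying a defined DNA repair defect were exposed to test compounds, and growth was compared with vehicle-treated controls to give percent inhibition.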

[4] = NCI Yeast Anticancer Drug Screen. Data for the mec2-1 strain (AID 157); details: S. cerevisiae mec2-1 strain, hits give high values
Outline: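 Cells of the genetically defined mec2-1 yeast strain are incubated with test compound. Inhibition of growth is calculated against vehicle-treated controls.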

[5] = NCI Yeast Anticancer Drug Screen. Data for the rad14 strain (AID 159);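 note: 0% = growth of vehicle-treated control cultures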; details: S. cerevisiae rad14 strain growth inhibition, hits give high values
Outline: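 Yeast cells carrying a defined DNA-repair defect were exposed to compounds, and growth inhibition was calculated relative to vehicle-treated control cultures.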

[6] = NCI Yeast Anticancer Drug Screen. Data for the sgs1 mgt1 strain (AID 161);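 note: 0% = growth of cultures given vehicle only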; details: S. cerevisiae sgs1 mgt1 strain, hits give high values
Outline: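 Genetically altered yeast, compound exposure, growth inhibition relative to vehicle.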

[7] = NCI Yeast Anticancer Drug Screen. Data for the CLN2oe strain (AID 163);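 note: 0% = growth of vehicle-only control cultures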; details: S. cerevisiae CLN2oe strain, hits give high values
Outline: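 Strain altered in cell-cycle control, incubated with compound; growth compared to solvent-treated controls.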

[8] = NCI Yeast Anticancer Drug Screen. Data for the cln2 rad14 strain (AID 165);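 note: 0% = growth equal to vehicle treated cultures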; details: S. cerevisiae cln2 rad14 strain, hits give high values
Outline: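 The screen exposed genetically defined yeast (cln2 rad14) to test compounds and scored growth inhibition relative to vehicle-treated controls.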

[9] = NCI Yeast Anticancer Drug Screen. Data for the bub3 strain (AID 167); details: S. cerevisiae bub3 mutant strain, hits give high values
Outline: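 Compounds were applied to a genetically altered yeast strain carrying a cell-cycle control defect. Growth inhibition was scored against vehicle-treated controls.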

[10] = NCI Yeast Anticancer Drug Screen. Data for the wt2 strain (AID 169);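 note: 0% = growth of vehicle-treated yeast cultures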; details: S. cerevisiae wt2 strain growth inhibition, hits give high values
Outline: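 Steps: yeast strain treated with compound; growth recorded; inhibition calculated relative to cultures given vehicle alone.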

[11] = NCI Yeast Anticancer Drug Screen. Data for the mlh1 strain (AID 171);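 note: 0% = growth of vehicle-treated control cultures of the same strain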; details: S. cerevisiae mlh1 strain growth inhibition, hits give high values
Outline: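 Yeast screen: mutant strain plus compound, growth scored against vehicle control wells.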

[12] = NCI Yeast Anticancer Drug Screen. Data for the sgs1 strain (AID 173);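 note: 0% = growth of vehicle-only control cultures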; details: S. cerevisiae sgs1 mutant, hits give high values
Outline: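 Inhibition of yeast growth served as the measure. The mutant strain was treated with each compound, and growth was normalised to cultures receiving vehicle alone.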

[13] = NCI Yeast Anticancer Drug Screen. Data for the mlh1 rad18 strain (AID 175); details: S. cerevisiae mlh1 rad18 strain growth inhibition, hits give high values
Outline: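 Compound-treated yeast growth, normalised to vehicle controls. Strain bears defined DNA repair mutations.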

[14] = NCI Yeast Anticancer Drug Screen. Data for the rad18 strain (AID 177); details: S. cerevisiae rad18 mutant growth inhibition, hits give high values
Outline: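 Inhibition values reflect reduced yeast growth compared with vehicle-treated controls, using a strain engineered with a DNA damage repair defect.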

[15] = NCI Yeast Anticancer Drug Screen. Data for the wt1 strain (AID 149);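 note: 0% = growth of vehicle-treated wt1 cultures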; details: S. cerevisiae wt1 strain (SPY 50644) growth inhibition, hits give high values
Outline: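 Yeast wt1 strain exposed to compounds; growth inhibition measured relative to vehicle-treated controls.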

[16] = NCI Yeast Anticancer Drug Screen. Data for the rad50EPP+ strain (AID 151);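 note: 0% = growth of vehicle-treated control cultures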; details: S. cerevisiae rad50 mutant strain, hits give high values
Outline: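 Strain rad50EPP+; compound exposure; % growth inhibition vs vehicle.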

[17] = at 5.0 µM (retest, dose inferred, filed as 0.5)
[18] = at 50.0 µM (retest, dose inferred, filed as 5.0)

Measured: growth inhibition

CN(CC(=O)O)c1ccc(/C=C/c2ccnc3ccccc23)cc1
active: [6]; [18] 80% | [13]; [18] 88% | [14]; at 33.0 µM 78% | [14]; at 100.0 µM 91%
inactive: [1]; at 1.2 µM -3% | [1]; at 3.7 µM -5% | [1]; at 11.0 µM -2% | [1]; at 33.0 µM 13% | [1]; at 100.0 µM 41% | [2]; at 1.2 µM 0% | [2]; at 3.7 µM 0% | [2]; at 11.0 µM -2% | [2]; at 33.0 µM -2% | [2]; at 100.0 µM 39% | [3]; at 1.2 µM -1% | [3]; at 3.7 µM -1% | [3]; [17] 23% | [3]; at 11.0 µM 2% | [3]; at 33.0 µM 11% | [3]; [18] 24% | [3]; at 50.0 µM 14.7% | [3]; at 100.0 µM 31% | [4]; at 1.2 µM -5% | [4]; at 3.7 µM -4% | [4]; [17] 6% | [4]; at 11.0 µM -5% | [4]; at 33.0 µM -3% | [4]; [18] 12% | [4]; at 50.0 µM 33.5% | [4]; at 100.0 µM 16% | [5]; at 1.2 µM -3% | [5]; at 3.7 µM -5% | [5]; at 11.0 µM -2% | [5]; at 33.0 µM 6% | [5]; at 100.0 µM 32% | [6]; [17] 5% | [6]; at 50.0 µM 59.2% | [7]; at 1.2 µM -3% | [7]; at 3.7 µM -4% | [7]; at 11.0 µM -9% | [7]; at 33.0 µM -15% | [7]; at 100.0 µM -12% | [8]; [17] -2% | [8]; [18] 22% | [8]; at 50.0 µM -46.4% | [9]; at 1.2 µM -3% | [9]; at 3.7 µM -4% | [9]; [17] 6% | [9]; at 11.0 µM -5% | [9]; at 33.0 µM -8% | [9]; [18] 20% | [9]; at 50.0 µM 51.9% | [9]; at 100.0 µM 12% | [10]; at 1.2 µM -4% | [10]; at 3.7 µM -4% | [10]; at 11.0 µM -5% | [10]; at 33.0 µM -3% | [10]; at 100.0 µM 37% | [11]; at 1.2 µM -1% | [11]; at 3.7 µM 2% | [11]; at 11.0 µM 3% | [11]; at 33.0 µM 7% | [11]; at 100.0 µM 41% | [12]; at 1.2 µM -2% | [12]; at 3.7 µM 0% | [12]; at 11.0 µM 4% | [12]; at 33.0 µM 22% | [12]; at 100.0 µM 65% | [13]; [17] 30% | [13]; at 50.0 µM 50.4% | [14]; at 1.2 µM 1% | [14]; at 3.7 µM 5% | [14]; at 11.0 µM 10%

CC(=O)C1=C(O)C2(C)c3c(O)c(C)c(O)c(C(C)=O)c3OC2(Sc2ccccc2)CC1=O (centres undefined)
active: [15]; at 100.0 µM 89% | [3]; [18] 85% | [3]; at 100.0 µM 83% | [4]; [18] 93% | [4]; at 100.0 µM 84% | [5]; at 100.0 µM 85% | [6]; [18] 91% | [7]; at 100.0 µM 85% | [8]; [18] 94% | [9]; [18] 91% | [9]; at 100.0 µM 86% | [10]; at 100.0 µM 89% | [11]; at 100.0 µM 83% | [12]; at 100.0 µM 85% | [13]; [18] 89% | [14]; at 100.0 µM 82%
inactive: [15]; at 1.2 µM 21% | [15]; at 3.7 µM 51% | [15]; at 11.0 µM 55% | [15]; at 33.0 µM 66% | [16]; at 1.2 µM 23% | [16]; at 3.7 µM 18% | [16]; at 11.0 µM 30% | [16]; at 33.0 µM 33% | [16]; at 100.0 µM 52% | [3]; at 1.2 µM 20% | [3]; at 3.7 µM 20% | [3]; [17] -15% | [3]; at 11.0 µM 36% | [3]; at 33.0 µM 53% | [3]; at 50.0 µM 63% and 7.1% | [4]; at 1.2 µM 4% | [4]; at 3.7 µM 24% | [4]; [17] 22% | [4]; at 11.0 µM 43% | [4]; at 33.0 µM 54% | [4]; at 50.0 µM 68.6% and -7.9% | [5]; at 1.2 µM 0% | [5]; at 3.7 µM 5% | [5]; at 11.0 µM 17% | [5]; at 33.0 µM 30% | [6]; [17] 9% | [6]; at 50.0 µM 48.1% and 0.4% | [7]; at 1.2 µM -1% | [7]; at 3.7 µM 34% | [7]; at 11.0 µM 44% | [7]; at 33.0 µM 52% | [8]; [17] 50% | [8]; at 50.0 µM 68.8% and 4.6% | [9]; at 1.2 µM 12% | [9]; at 3.7 µM 40% | [9]; [17] 36% | [9]; at 11.0 µM 42% | [9]; at 33.0 µM 51% | [9]; at 50.0 µM 59.5% and -0.65% | [10]; at 1.2 µM 10% | [10]; at 3.7 µM 34% | [10]; at 11.0 µM 41% | [10]; at 33.0 µM 54% | [11]; at 1.2 µM 3% | [11]; at 3.7 µM 23% | [11]; at 11.0 µM 25% | [11]; at 33.0 µM 38% | [12]; at 1.2 µM 20% | [12]; at 3.7 µM 35% | [12]; at 11.0 µM 48% | [12]; at 33.0 µM 55% | [13]; [17] 14% | [13]; at 50.0 µM 61.6% and 6.3% | [14]; at 1.2 µM 18% | [14]; at 3.7 µM 39% | [14]; at 11.0 µM 31% | [14]; at 33.0 µM 47%

COc1cc(N(C)C)ccc1/C=C\c1ccnc2ccccc12
inactive: [16]; at 1.2 µM -2% | [16]; at 3.7 µM -2% | [16]; at 11.0 µM 10% | [16]; at 33.0 µM 16% | [16]; at 100.0 µM 12% | [3]; at 1.2 µM -5% | [3]; at 3.7 µM -7% | [3]; [17] -10% | [3]; at 11.0 µM -3% | [3]; at 33.0 µM -1% | [3]; [18] -10% | [3]; at 50.0 µM 2.3% | [3]; at 100.0 µM 1% | [4]; at 1.2 µM -4% | [4]; at 3.7 µM -7% | [4]; [17] -11% | [4]; at 11.0 µM -8% | [4]; at 33.0 µM -4% | [4]; [18] -19% | [4]; at 50.0 µM -8.75% | [4]; at 100.0 µM 0% | [5]; at 1.2 µM -5% | [5]; at 3.7 µM -4% | [5]; at 11.0 µM 0% | [5]; at 33.0 µM 6% | [5]; at 100.0 µM 37% | [6]; [17] 0% | [6]; [18] 64% | [6]; at 50.0 µM -4.05% | [7]; at 1.2 µM -11% | [7]; at 3.7 µM -13% | [7]; at 11.0 µM -18% | [7]; at 33.0 µM -15% | [7]; at 100.0 µM -9% | [8]; [17] -17% | [8]; [18] -13% | [8]; at 50.0 µM -3.5% | [9]; at 1.2 µM -5% | [9]; at 3.7 µM -11% | [9]; [17] -14% | [9]; at 11.0 µM -14% | [9]; at 33.0 µM -10% | [9]; [18] -3% | [9]; at 50.0 µM -5.95% | [9]; at 100.0 µM 4% | [10]; at 1.2 µM -4% | [10]; at 3.7 µM -7% | [10]; at 11.0 µM -4% | [10]; at 33.0 µM 16% | [10]; at 100.0 µM 31% | [11]; at 1.2 µM -1% | [11]; at 3.7 µM -6% | [11]; at 11.0 µM 3% | [11]; at 33.0 µM 22% | [11]; at 100.0 µM 38% | [12]; at 1.2 µM -4% | [12]; at 3.7 µM -5% | [12]; at 11.0 µM 10% | [12]; at 33.0 µM 36% | [12]; at 100.0 µM 45% | [13]; [17] -8% | [13]; [18] 32% | [13]; at 50.0 µM 2.15% | [14]; at 1.2 µM -4% | [14]; at 3.7 µM -2% | [14]; at 11.0 µM -1% | [14]; at 33.0 µM 9% | [14]; at 100.0 µM 14%
